# Test results taken from ChEMBL document CHEMBL4513216, “Probing the Open Global Health Chemical Diversity Library for Multistage-Active Starting Points for Next-Generation Antimalarials” (ACS Infect Dis, 2020).
# The campaign covered roughly 68,000 compounds. About 2,700 (4%) showed an effect of 50% or more. This is one part of a sample in which strong results are shown more often than they occur.
# Tested on: Plasmodium berghei
# Assay: Screen against P. berghei liver stage (PbLuc), transformed with Luciferase, at 2uM
# Assay type: functional, HepG2
# Conditions: tested at 2 uM
row,Structure (SMILES),INHIBITION [%]
1,Cc1cnn(CC2CCCCN2C(=O)c2ccccc2-n2cccn2)c1 (centres undefined),37.68
2,COc1ccc2c(c1)CCCN(C(C)C(=O)NC(N)=O)C2 (centres undefined),6.92
3,CCn1nc(C)c(CNC(=O)c2nnc3ccccc3n2)c1C,70.37
4,NC(=O)c1cc2c(nc1Oc1ccc(CN3CCCC3)cc1F)CCC2,12.21
5,Cc1nnc(CN(Cc2cccc(Cl)c2)C(C)C)o1,41.05
6,Cc1ccc2[nH]c(CN(C)c3cc(CN)nc(C)n3)nc2c1,60.18
7,FC(F)C(F)(F)COCc1ncnn1-c1ccc2c(c1)OCO2,57.34
8,Cc1nc(C)c(C(=O)NCCNC(=O)Cc2cccc(F)c2)s1,30.91
9,CN1CC2(CCN(Cc3ncc[nH]3)CC2)CC1=O,73.62
10,O=C(NCc1cccnc1N1CCCCC1)c1ccc2[nH]nnc2c1,54.47
11,c1ccc(CNCC2Cn3nnc(-c4ccncc4)c3CO2)nc1 (centres undefined),2.87
12,C[C@@H]1C(=O)NC[C@H]2CN(Cc3ccsc3)C[C@H]21,-66
13,CC(C)(C)CC(=O)NCCn1nc(C2CCNC2)c2cccnc21 (centres undefined),21.13
14,COCC(=O)N1CCN(C(=O)c2cccs2)[C@@H](C(=O)OC)C1,-19.02
15,CC(C)N1CCO[C@H]2CN(C(=O)c3ccoc3)C[C@H]21,-17.23
16,O=C(c1ccc(=O)[nH]c1)N1CCC(Oc2cccc(C(F)(F)F)c2)CC1,57.75
17,CN1CCc2[nH]nc(C(=O)N3CCCC4(CN(C)C(=O)O4)C3)c2C1 (centres undefined),-15.16
18,CCN(Cc1nccn1C)C(=O)c1ccc(NCc2ccccc2)nc1,8.89
19,Cc1c(C(C)NC(=O)Nc2ccc(F)cc2F)cnn1C (centres undefined),-41.11
20,Fc1cccc(-c2nnn3c2COCC(CNCc2nccs2)C3)c1 (centres undefined),3.18
21,O=C(c1cccc2cccnc12)N1CCCC(n2ccnc2)C1 (centres undefined),54.2
22,O=C(C1CCOCC1)N1C[C@@H]2CC[C@H]1CN(Cc1ccncc1)C2,-21.32
23,Cc1cc(CN(C)C2CCCN(Cc3noc(C)n3)C2)no1 (centres undefined),80.46

row,Structure (SMILES),INHIBITION [%]
1,CC(=O)N1N=C(c2ccccc2)OC1C(=O)NCCC1=CCCCC1 (centres undefined),85.54
2,Cc1cc(C)nc(N2CCC(Cn3cc(C(N)=O)cn3)CC2)n1,0.93
3,COCc1nc(C(=O)N2CCN(Cc3ccsc3)CC2)cs1,8.93
4,Cn1c(N)nnc1SCc1ccc(Cl)cc1Br,45.82
5,Cc1cccc(C(=O)Nc2cccc3c2CCCC3)n1,-25.13
6,Cc1ccccc1CN1CCC(CNc2ncnc3c2CCNCC3)C1 (centres undefined),32.26
7,CCOCC1c2c(cnn2CC2CC2)CCN1Cc1nccs1 (centres undefined),26.64
8,CCc1noc(CN2CCCC(Cn3nc(C)nc3C)C2)n1 (centres undefined),21.39
9,CN(C)S(=O)(=O)N1CCCC(c2ccncn2)C1 (centres undefined),31.98
10,COc1ccc2c(c1)C1(CCN(Cc3ccoc3)CC1)N(C)CC2,-11.19
11,CC(C)N(CCC#N)C(=O)c1cnc(-c2ccc3c(c2)OCO3)s1,37.87
12,COc1ccc(F)cc1C(=O)N(C)[C@@H]1CC[C@@H](O)[C@@H]1O,16.87
13,O=C(O)c1ccc(S(=O)(=O)Nc2c(F)cccc2-n2cccn2)cc1,-21.15
14,Cc1ccc(C(=O)N(C)Cc2cscn2)c(=O)[nH]1,44.39
15,COc1ccc(OC)c(C2CCN(c3ccc4cc[nH]c4n3)C2)c1 (centres undefined),29.98
16,CCN(CC)C(CNC(=O)c1ccnc(N(C)C)c1)c1ccsc1 (centres undefined),86.89
17,CCc1ccc(CCC(=O)N2CCOCC2c2ncon2)cc1 (centres undefined),-45.23
18,Oc1cccc(CN2CCN(C3CCc4ccccc4C3)CC2)c1 (centres undefined),-5.87
19,CCn1ccnc1CN1CCCN(C(=O)c2cc[nH]n2)CC1,0.74
20,O=C([C@H]1C[C@H]2OCC[C@H]2N(C(=O)c2ccccn2)C1)N1CCCCO1,62.1
21,CCc1nnc2n1CCN(Cc1csc(-c3ccc(C)o3)n1)C2,58.49
22,COc1cc(CCC(=O)NC(C)C)ccc1OCC(F)(F)F,-56.02
23,CC1(C)CC(C(=O)N2CCC3(CCC(=O)N(C4CC4)C3)CC2)CCO1 (centres undefined),-29.52

row,Structure (SMILES),INHIBITION [%]
1,COCCN1CCCC(O)(CN2CCCN(c3ncccn3)CC2)C1=O (centres undefined),31.35
2,O=C(c1cccnc1)N1CCC(Oc2cccc(C(F)(F)F)c2)CC1,45.82
3,COC(=O)N1CCc2ccc(NC(=O)c3cn(C)nn3)cc2C1,41.44
4,CN(CCCNC(=O)CN1CCS(=O)(=O)CC1)c1ccccc1,-20.29
5,Cc1n[nH]c(C2CN(C(=O)c3ccc4c(c3)CCCC4)CCO2)n1 (centres undefined),-1.87
6,Cc1ccc(C(=O)NCCNC(=O)c2cncnc2C)cc1F,-9.98
7,CCN1C(=O)C(c2ccccc2)CC12CCN(CCO)CC2 (centres undefined),21.06
8,COc1ccc2cc(NC(=O)CCNc3nc(C)cc(C)n3)cnc2c1,-6.83
9,CCN(Cc1cccc(C)c1)Cn1nc(C)c2c(C)onc2c1=O,-1.02
10,COc1ccc(-n2ccc(C(=O)NCCN3CCCCCC3)n2)cc1,23.42
11,CC(CNC(=O)c1cnccn1)Oc1cccc(Br)c1 (centres undefined),30.75
12,Cc1ccc2oc([C@H]3CCN(Cc4ccccc4)C3)nc2c1,45.22
13,COCc1nc(C(=O)N2CCCC(n3ccnc3C)C2)cs1 (centres undefined),53.69
14,CC(O)CN1CCC(CN(C)Cc2cc(F)cc3cccnc23)CC1 (centres undefined),-0.44
15,CCSCC(C)NCc1nc(-c2cccnc2)no1 (centres undefined),-15.07
16,CNS(=O)(=O)c1cccc(CNc2ncccn2)c1,-18.94
17,CC1N(C)C(=O)COC12CCN(Cc1ccsc1)CC2 (centres undefined),-30.38
18,Cc1ccc(Oc2ncccc2C(=O)N(C)CC2OCCO2)c(C)c1,23.53
19,Cc1ccc2c(c1)C(=O)NCC1(CCN(C(=O)c3csc(C)c3)CC1)O2,38.75
20,Cc1cnn(C2CCCN(C(=O)c3sccc3-n3cnnn3)C2)c1 (centres undefined),51.21
21,Cc1ccc(C(=O)N2CCc3ncnc(C)c3CC2)o1,32.97
22,CN1CCN(C(=O)C2CCCN(c3cccnn3)C2)CC1 (centres undefined),59.49
23,COCCCN(C)C(=O)c1cccc(Nc2cnccn2)c1,-5.53
